PubChem BioAssay AID504453 (The Scripps Research Institute Molecular Screening Center, 2011)
Results with a measured potency or affinity are listed apart. Activity calls are given as the source filed them. The rule behind the calls is not given here.

These molecules were tested against Peroxisome proliferator-activated receptor gamma (Homo sapiens) (UniProt P37231) (assay: competitive ligand displacement at PPARg – biochemical, fluorescence polarization, PolarScreen, PPARg partial agonist project, dose response (AID 504453)). Conditions: PPARg ligand-binding domain, fluorescence polarization competition; series mostly up to 10 µM.
Peroxisome proliferator-activated receptor gamma (Homo sapiens), sequence (P37231 232-505 limits assumed): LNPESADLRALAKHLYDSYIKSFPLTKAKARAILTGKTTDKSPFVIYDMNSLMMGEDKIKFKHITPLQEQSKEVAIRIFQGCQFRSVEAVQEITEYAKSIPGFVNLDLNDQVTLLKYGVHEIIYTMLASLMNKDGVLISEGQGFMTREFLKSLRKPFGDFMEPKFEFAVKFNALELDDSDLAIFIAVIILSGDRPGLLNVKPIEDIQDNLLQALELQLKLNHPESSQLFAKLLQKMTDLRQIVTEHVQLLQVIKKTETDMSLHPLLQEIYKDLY

outcome, inactive:
O=C(Nc1ccccc1Cl)C(=O)c1cn(CC(=O)N2CCOCC2)c2ccccc12
COc1ccc2c(c1)c(=O)c(C(=O)c1ccc(C)cc1)cn2CC(=O)Nc1ccc(F)cc1
CCOc1ccc(C2c3[nH]c4ccccc4c3CCN2Cc2cccn2-c2ncccn2)cc1 (stereo unspecified)
COc1ccccc1N1C(=O)C2C(C(=O)c3ccccc3)=NN(c3ccc(C)cc3)C2C1=O (stereo unspecified)
COc1ccc2c(c1)c(=O)c(C(=O)c1ccc(F)cc1)cn2CC(=O)Nc1ccc(F)cc1
O=C(CSc1nc(=O)n(CCN2CCOCC2)c2c1CCCC2)Nc1cccc([N+](=O)[O-])c1
O=C(C1=C(O)C(=O)N(c2nc3ccc(Cl)cc3s2)C1c1ccco1)c1ccco1 (stereo unspecified)
COc1ccccc1-n1cc(C(=O)c2cc(Cl)ccc2O)cc(C#N)c1=O
Cc1cc(C(=O)CN2C(=O)C(=O)N(Cc3ccccc3)C2=O)c(C)n1-c1ccc2c(c1)OCCO2
COc1cccc(Cn2nc3c4cc(F)ccc4n(Cc4ccc(F)cc4)cc-3c2=O)c1
CN1CCN(S(=O)(=O)c2ccc(Sc3nc4ccccc4[nH]3)c3nsnc23)CC1
